Results published in PubChem BioAssay (NCATS).
Results filed as inconclusive are left out. Entries that show only a call come without a potency. Active and inactive are the calls of the source. Calls come from the whole dose curve; as a rule, active = well fitted inhibition curve with a large enough effect; inconclusive = small, poorly fitted or top-dose-only effect; inactive = flat fitted curve, though single readings scatter.

Key:
CP203 = experiment: qHTS profiling for inhibitors of Plasmodium falciparum proliferation (AID 504749); note: nearly all actives have a fitted effect of over 60% in size; details: P. falciparum in erythrocytes, SYBR Green DNA, 72 h; series mostly up to 28.7 µM
Summary of the method: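 Three-day growth assay of blood-stage parasites in erythrocytes (0.3% parasitemia, 2.5% hematocrit) at 37 C, 5% CO2, quantified by SYBR Green DNA staining after overnight detergent lysis.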

[1] = target: DNA dC->dU-editing enzyme APOBEC-3G (Homo sapiens) (UniProt Q9HC16); experiment: qHTS for inhibitors of Vif-A3G interactions: Validation (AID 588379)
Summary of the method: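 HeLa cells stably expressing Vif and A3G-eYFP, 700 cells/well, incubated overnight at 37 deg C, then exposed to compound overnight at 37 deg C. Inhibition of Vif-mediated degradation read as increased yellow fluorescence (Ex 488/Em 500-530) by laser-scanning cytometry.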

DNA dC->dU-editing enzyme APOBEC-3G (Homo sapiens), sequence (Q9HC16 whole entry, looked up): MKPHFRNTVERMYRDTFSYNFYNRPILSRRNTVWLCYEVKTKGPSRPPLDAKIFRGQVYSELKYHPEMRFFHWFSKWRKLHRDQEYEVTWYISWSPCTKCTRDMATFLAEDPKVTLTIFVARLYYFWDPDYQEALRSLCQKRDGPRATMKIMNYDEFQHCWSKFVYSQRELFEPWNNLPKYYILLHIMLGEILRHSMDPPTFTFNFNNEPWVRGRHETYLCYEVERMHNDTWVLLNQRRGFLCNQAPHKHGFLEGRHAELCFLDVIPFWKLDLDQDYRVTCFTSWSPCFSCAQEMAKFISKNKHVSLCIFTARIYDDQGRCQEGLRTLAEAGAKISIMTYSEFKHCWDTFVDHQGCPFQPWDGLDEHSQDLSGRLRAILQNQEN

Row | Structure (SMILES) | Potency (CP203) | outcome [1]
1 | CC(C)(O)C1C2OC(=O)C1[C@]1(O)C[C@H]3O[C@]34C(=O)O[C@H]2[C@]14C (some centres not stated) (tested in a mixture with another compound) | inactive | –
2 | CC[C@@H](CO)NC(=O)[C@H]1C=C2c3cccc4c3c(cn4C)C[C@H]2N(C)C1 | – | inactive
